{"source": "PubChem BioAssay AID624351", "about": "(Southern Research Specialized Biocontainment Screening …, 2012)", "note": "Among all 2,400 compounds or so, about 1,400 (58%) were called active.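 The calls were made as follows: active = inhibition of 30% or more at any tested dose; inconclusive = primary hits over the limit that were never retested; inactive = the rest.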 The set was probably picked from earlier hits. This is one part of the list.", "data": [{"assay": "coupled detection enzyme interference, dose response, artefact control for MgcRacGAP inhibitor project, biochemical, coupled enzyme counter-screen (AID 624351);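 also: signal is the ADP detection kit reading of free GDP without any GAP enzyme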", "conditions": "ADP Hunter coupled enzyme counter-screen, fluorescence, no MgcRacGAP; series mostly up to 80 µM", "values": [{"smiles": "COc1cc(/C=C/C(=O)OCc2cn3cc(Cl)ccc3n2)ccc1O", "IC50": "36.2 µM (active)"}, {"smiles": "COc1ccc(N2CCN(C(=O)c3ccc(Br)o3)CC2)cc1", "IC50": "inactive"}, {"smiles": "Cc1ccc(/C=[N+](\\[O-])c2ccc(N(C)C)cc2)c2nsnc12", "IC50": "16.1 µM (active)"}, {"smiles": "C#CCOCCOCCOCCNc1nc(N2CCN(C(=O)CCCCCCCCCCNC(=O)[C@@H](CCSC)n3cc(CCO)nn3)CC2)nc(N2CCN(C(=O)CCCCCCCCCCNC(=O)[C@H](CO)n3cc(CCCCCN)nn3)CC2)n1", "IC50": "inactive"}, {"smiles": "COc1cc(/C=C2\\SC(c3ccc(C)cc3)=NC2=O)cc(OC)c1O", "IC50": "inactive"}, {"smiles": "COc1cc(/C=C2\\SC(=S)N(Nc3ccccc3)C2=O)ccc1O", "IC50": "75.4 µM (active)"}, {"smiles": "Nc1ccc2c(c1)OC1(CCCC1)O2", "IC50": "26 µM (active)"}, {"smiles": "CN(C)C(=S)N=c1ssc(=S)n1Cc1cccnc1", "IC50": "inactive"}, {"smiles": "CS(=O)(=O)N1CCN(C2C3CC4CC(C3)CC2C4)CC1", "note": "(stereo not drawn)", "IC50": "inactive"}, {"smiles": "Cc1cc(C)c(S(=O)(=O)Nc2ccc(O)cc2)c(C)c1", "IC50": "68.4 µM (active)"}, {"smiles": "O=C(COC(=O)c1ccccc1)Nc1ncc([N+](=O)[O-])s1", "IC50": "inactive"}, {"smiles": "Cc1cc(SCC(=O)c2ccc(O)c(O)c2)nc2ccccc12", "IC50": "58.9 µM (active)"}, {"smiles": "CCN(CC)S(=O)(=O)c1ccc(C)c(NC(=O)CN2CCN(C)CC2)c1", "IC50": "inactive"}, {"smiles": "COc1cc(/C=N/n2cnnc2)ccc1OC(=O)c1cccnc1", "IC50": "inactive"}, {"smiles": "COC(=O)C1CCN(C(=O)COC(=O)/C=C/c2ccc(O)c(OC)c2)CC1", "IC50": "44 µM (active)"}, {"smiles": "CN1CCN(/N=C/c2nc(-c3ccccc3)n3ccccc23)CC1", "IC50": "35.6 µM (active)"}, {"smiles": "COc1ccc2nc(/N=C(\\N)NC(=O)N3c4ccccc4Sc4ccccc43)nc(C)c2c1", "IC50": "inactive"}, {"smiles": "CCOC(=O)/C(C#N)=C\\c1c(OCC)n(CC)c2ccccc12", "IC50": "inactive"}, {"smiles": "O=C(N/C(=C\\c1ccc(O)cc1)C(=O)N1CCCCC1)c1ccccc1", "IC50": "54.1 µM (active)"}, {"smiles": "Oc1ccc(-c2csc(Nc3ccccn3)n2)cc1", "IC50": "79.7 µM (active)"}, {"smiles": "CCCc1cc(=S)n2c([nH]c3ccccc32)c1C#N", "IC50": "57.3 µM (active)"}, {"smiles": "CC(C)N1CCN(C(=O)c2cccc(Cl)c2)CC1", "IC50": "inactive"}, {"smiles": "COc1cc(/C=N/NC(=O)C(=O)N2CCCC2)ccc1O", "IC50": "40.8 µM (active)"}, {"smiles": "Cc1ccc(S(=O)(=O)N2CCCCC2)cc1NC(=O)CNCc1ccco1", "IC50": "inactive"}, {"smiles": "COc1cc(/C=N/n2c(-c3cc(C)[nH]n3)n[nH]c2=S)cc(OC)c1O", "IC50": "55.6 µM (active)"}, {"smiles": "Cc1ccc(NCCN(C)C)c2c(=O)c3cc(O)ccc3sc12", "IC50": "46.3 µM (active)"}, {"smiles": "Oc1ccc(/C=N/Nc2nccnc2Cl)c(O)c1", "IC50": "12.8 µM (active)"}, {"smiles": "Cc1c(N=C2NC(=O)/C(=C/c3ccc(O)cc3)S2)c(=O)n(-c2ccccc2)n1C", "IC50": "72 µM (active)"}, {"smiles": "COc1ccc(/C=C2\\C(=O)NC(=O)c3ccccc32)cc1OC", "IC50": "inactive"}, {"smiles": "Oc1ccc(-c2csc(-c3cccnc3)n2)cc1O", "IC50": "11 µM (active)"}, {"smiles": "O=C(N/N=C/c1ccc(O)cc1)c1csc2ccccc12", "IC50": "43.1 µM (active)"}, {"smiles": "CCN1CCN(CCCOc2ccccc2-c2ccccc2)CC1", "IC50": "inactive"}, {"smiles": "CN(C)CCCN1c2ccc(O)cc2Sc2ccc(Cl)cc21", "IC50": "13.1 µM (active)"}, {"smiles": "COc1cc(/C=C2/C(=O)ON=C2c2ccccc2)ccc1O", "IC50": "inactive"}, {"smiles": "Cn1cccc1/C=C1\\SC(=Nc2ccc(O)cc2)NC1=O", "IC50": "62.7 µM (active)"}, {"smiles": "O=C(CNCc1ccco1)Nc1ccc(N2CCCCCC2)cc1", "IC50": "inactive"}, {"smiles": "COc1cccc2[nH]c(C(=O)NN)c(N)c12", "IC50": "inactive"}, {"smiles": "O=c1c2ccccc2sn1-c1ccc(F)cc1", "IC50": "inactive"}, {"smiles": "O=S(=O)(Nc1ccccc1F)c1cccc(NC(=S)NCCN2CCOCC2)c1", "IC50": "inactive"}, {"smiles": "C=CCNC(=O)CN1CCN(C(c2ccccc2)c2ccccc2)CC1", "IC50": "inactive"}, {"smiles": "COc1ccc(-c2ccc(CCC(=O)O)n2-c2ccc(O)cc2)cc1", "IC50": "inactive"}, {"smiles": "COc1ccc(-c2nc(-c3ccc(O)cc3O)cs2)cc1OC", "IC50": "55.4 µM (active)"}, {"smiles": "COc1ccc(/C=N\\NC(=O)c2ccc(=O)[nH]n2)cc1O", "IC50": "26 µM (active)"}, {"smiles": "Nc1ccc(-c2nc3ccc(N)cc3s2)cc1", "IC50": "75.8 µM (active)"}, {"smiles": "Cc1sc2nc(CN3CCOCC3)nc(N3CCOCC3)c2c1C", "IC50": "inactive"}, {"smiles": "CCN(Cc1ccncc1)Cc1ccc(OC)c(OC)c1", "IC50": "inactive"}, {"smiles": "CCN(CC)CCCC(C)NC(=O)c1c(NC(=O)c2ccccc2)sc2c1CCCC2", "note": "(stereo not drawn)", "IC50": "inactive"}, {"smiles": "COc1cc(C(C[N+](=O)[O-])c2c(N)n(C)c(=O)n(C)c2=O)ccc1O", "note": "(stereo not drawn)", "IC50": "inactive"}, {"smiles": "Nc1ccc(Cn2ccc3c4c(N)nc(N)nc4ccc32)cc1", "IC50": "inactive"}, {"smiles": "Oc1ccc(CCc2ccccn2)cc1", "IC50": "44.9 µM (active)"}, {"smiles": "CC(=O)C1=C(S(=O)(=O)c2ccc(C)cc2)CS(=O)(=O)C1", "IC50": "inactive"}, {"smiles": "CCc1nn(C(C)C(=O)N2CCN(c3ccc(OC)cc3)CC2)c(=O)c2cc3occc3n12", "note": "(stereo not drawn)", "IC50": "inactive"}, {"smiles": "OCCNCCSc1nc(C2CCCCC2)n(-c2ccccc2Cl)n1", "IC50": "inactive"}]}]}
